Molecules are shown by their SMILES. Screen size: about 420,000 compounds; about 64,000 (15%) were called active. Another 27% or so got no clear call; they are omitted. Calls come from the whole dose curve; as a rule, active = well fitted inhibition curve with a large enough effect; inconclusive = small, poorly fitted or top-dose-only effect; inactive = flat fitted curve, though single readings scatter. Not all results are given here. A call without a number means that no potency is given here.
Potency is the fitted concentration of half-maximal effect.

A short description of the assay: qHTS for Inhibitors of human tyrosyl-DNA phosphodiesterase 1 (TDP1): qHTS in cells in absence of CPT. Note: nearly all actives have a fitted effect of over 55% in size. The settings on record: DT40 Tdp1-/- hTDP1 cells, no CPT, ATP luminescence, 48 h; activity change, negative = growth inhibition: at 46.2 µM (top of the series). In short, it runs like this: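 Luminescent ATP content (CellTiter-Glo) served as the growth readout. Knockout chicken DT40 cells expressing human TDP1 were exposed to compounds without camptothecin for a minimum 48 hr at 37 °C.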
In general terms: Quantitative high-throughput screening tests each substance at several concentrations.
As to `OCCNc1nc2ccccc2n1-c1ncnc2sc3c(c12)CCC3`, the Potency is 20.6 µM (active).

Turning to `CCCCCC(=O)Nc1ccc(S(=O)(=O)Nc2ccc(Cl)nn2)cc1`, the Potency entry is “inactive”.

For `COc1ccccc1CNCc1cccs1`, the Potency entry was “inactive”.

As to `Cc1cc(NC(=O)CSCc2ccccc2C)no1`, the Potency result was “inactive”.

As to `CO/N=C/CC(=O)c1ccc(OC)cc1`, the Potency result is “inactive”.

As for `Cc1ccc(S(=O)(=O)c2nc(-c3cccs3)oc2N2CCCCC2)cc1`, the Potency is 23.1 µM (active).

For `CNc1cncc(-c2ccc(NS(C)(=O)=O)cc2)n1`, the Potency was 4.11 µM (active).

As to `Cc1ccc(-n2c(SCC(=O)NCCC3=CCCCC3)nc3n[nH]c(C)c3c2=N)cc1Cl`, the Potency was 3.26 µM (active).

For the molecule `CC(C)c1ccc(Nc2nnc(SCC(=O)c3nnc(-c4ccccc4)o3)s2)cc1`, the Potency was 11.6 µM (active).

On to `COCCSc1nnc(NC(=O)c2cc(OC)c(OC)cc2[N+](=O)[O-])s1`, for which the Potency result is “inactive”.

As to `c1ccc(-n2nnnc2N2CCOCC2)cc1`, the Potency result is “inactive”.

With `O=C(O)c1cc(S(=O)(=O)Nc2ccc3cn[nH]c3c2)ccc1Br`, the Potency result is “inactive”.

Consider `Cc1ccc(NC(=O)COC(=O)CCc2nc3ccccc3n2-c2ccccc2)c(C)c1`, for which the Potency entry is “inactive”.

With `CC(C)=NN1C(=O)c2ccccc2NC1(C)C`, the Potency result is “inactive”.

As to `O=C(Nc1ccccc1F)c1ccc(S(=O)(=O)N2CCCCCC2)cc1`, the Potency entry was “inactive”.

Consider `CCC(C)Sc1nc2c(c(=O)[nH]c(=O)n2C)n1CC(O)COc1cccc2ccccc12` (stereo not drawn), for which the Potency was 29.1 µM (active).

Consider `O=C(c1ccco1)N1CCN(C(=O)C2c3ccccc3Oc3ccccc32)CC1`, for which the Potency entry is “inactive”.

As to `O=C(CC(NS(=O)(=O)c1ccc(Cl)cc1)c1ccco1)NC1CCCC1` (stereo not drawn), the Potency result was “inactive”.

With `Cc1ccc(NC(=O)Cn2nc(C)c3ccccc3c2=O)c(C)c1`, the Potency result is “inactive”.

With `COc1ccc(NC(=O)c2ccccc2CC[N+](=O)[O-])cc1`, the Potency entry was “inactive”.

With `O=c1c2ccccc2nc2n1C(CSCc1ccccc1)CS2` (stereo not drawn), the Potency is 6.51 µM (active).

For `CC1=C(C(=O)Nc2ccccc2)C(c2ccc(C)cc2)n2nc(SCc3ccccc3C)nc2N1` (stereo not drawn), the Potency result is “inactive”.

In the case of `CCCS(=O)(=O)NC(=O)C1(C)CCN(C(=O)c2sccc2C)C1` (stereo not drawn), the Potency result is “inactive”.

For the molecule `CCCC(=O)NC(=S)Nc1ccc(CN2CCOCC2)cc1`, the Potency result was “inactive”.

For `Cc1sc2ccccc2c1CNC[C@H]1O[C@@H](n2ccc(=O)[nH]c2=O)[C@H](O)[C@@H]1O`, the Potency entry was “inactive”.

Turning to `CC(C)CCNc1nc(N2CCCC2)c2c(c1C#N)CCN(C)C2`, the Potency is 23.1 µM (active).

`Cn1c2c(c(=O)n(C)c1=O)[C@@H]1c3c(ccc4ccccc34)OC[C@@H]1CO2`: the Potency entry was “inactive”.

In the case of `CCOC(=O)C1CCN(C(=O)Cc2c(C(=O)O)[nH]c3ccccc23)CC1`, the Potency entry was “inactive”.

With `CN(CCO)c1ccc(/C=N/Nc2nncc3ccccc23)cc1`, the Potency is 14.6 µM (active).

With `CC(=O)N1CCN(C(=O)Nc2cccc(C(F)(F)F)c2)CC1`, the Potency result was “inactive”.

For `COc1ccc(-c2csc(NC3OC(=O)c4ccccc43)n2)cc1` (stereo not drawn), the Potency was 6.51 µM (active).

Consider `Cc1nonc1NC(=O)c1oc2ccccc2c1C`, for which the Potency entry was “inactive”.

As to `Cc1cc(NC(=O)Nc2ccc(Cl)cc2)n(-c2ccccc2)n1`, the Potency result is “inactive”.

`O=c1c2cc3c(=O)n(CC4CCCO4)c(=O)c3cc2c(=O)n1CC1CCCO1` (stereo not drawn): the Potency entry is “inactive”.

As for `CC(Oc1ccc2c(-c3ccccc3)cc(=O)oc2c1)C(=O)NC(Cc1c[nH]c2ccccc12)C(=O)O` (stereo not drawn), the Potency result was “inactive”.

Consider `NC(=O)CSc1c[nH]c2ccccc12`, for which the Potency result is “inactive”.

Turning to `COc1ccc(NC(=O)c2cccc(Cl)c2)c[n+]1[O-]`, the Potency result is “inactive”.

For `Cc1ccc(CNC(=O)c2ccc(CS(=O)Cc3cccc(Cl)c3)o2)cc1` (stereo not drawn), the Potency entry was “inactive”.

With `Cc1nc2cnc(Nc3ccccc3)nc2n(C[C@H]2CCCO2)c1=O`, the Potency result is “inactive”.

Regarding `Cc1cc(C(=O)N2CCC(C(=O)O)CC2)c(C(F)(F)F)o1`, the Potency result was “inactive”.

As for `CCOC(=O)c1sc(N)c(C#N)c1COC(=O)C1=COCCO1`, the Potency entry was “inactive”.

As to `NC(=O)NCCCC(=O)O`, the Potency result was “inactive”.

For the molecule `CCCN1CC=C2C(C#N)=C(N)C(C#N)(C#N)C(c3cc(OC)ccc3OC)C2C1` (stereo not drawn), the Potency entry was “inactive”.

Regarding `O=C(O)c1ccc(/C=N/Nc2nc(N3CCCCC3)nc(N3CCCCC3)n2)cc1`, the Potency result is “inactive”.

As to `O=C(COC(=O)c1n[nH]c2ccccc12)NCc1ccccc1`, the Potency entry is “inactive”.

On to `COc1ccc2c(C(=O)c3ccc(C)cc3)n(CCC(N)=O)[n+]([O-])c2c1`, for which the Potency result was “inactive”.

`CCOc1ccc(C(C)=O)cc1COC(=O)CN1C(=O)NC2(CCCC2)C1=O`: the Potency result was “inactive”.

`COc1cc2c(cc1/C=C1/NC(=O)N(c3ccccc3)C1=O)OCO2`: the Potency entry was “inactive”.

As for `CN(C)c1ccc(/C=N/NC(=O)C(O)c2ccc(Br)cc2)cc1` (stereo not drawn), the Potency entry is “inactive”.

As to `CCCC(=O)Nc1nc2ccc(NC(=O)c3c(F)c(F)c(OC)c(F)c3F)cc2s1`, the Potency is 0.651 µM (active).

On to `O=C(Cn1nc([N+](=O)[O-])nc1Br)NC1CCCCC1`, for which the Potency result was “inactive”.

On to `Cc1ccc(N(C(=O)c2snc(C(N)=O)c2N)C(C(=O)NCC2CCCO2)c2c[nH]c3ccccc23)cc1` (stereo not drawn), for which the Potency was 4.11 µM (active).

In the case of `Cc1cc(C)cc(NC(=O)N2CCC(NC(=O)c3ccc(F)cc3)CC2)c1`, the Potency result is “inactive”.

Consider `CCOC(=O)N1CCN(c2c(NCCN3CCN(c4ccccc4F)CC3)c(=O)c2=O)CC1`, for which the Potency result is “inactive”.

Consider `CC(C)(C)n1ncc2c(=O)n(Cc3ccc(Cl)cc3)cnc21`, for which the Potency is 23.1 µM (active).

On to `N#Cc1ccc[n+](CC(=O)c2ccc(O)c(O)c2)c1`, for which the Potency entry is “inactive”.

With `O=C(Cn1cnc2c(nnn2-c2ccccc2)c1=O)N1CCC(Cc2ccccc2)CC1`, the Potency is 20.6 µM (active).

`CN(C)/N=C/c1cc(Cl)cc([N+](=O)[O-])c1O`: the Potency entry is “inactive”.

For `CCCCNC(=O)C1CCC(CNS(=O)(=O)c2ccc(NC(C)=O)cc2)CC1` (stereo not drawn), the Potency result was “inactive”.

With `C[C@]12CC[C@H](O)CC1=CCC1C2CC[C@@]2(C)C1CC[C@@H]2NC(=O)CCC(=O)O` (stereo partly drawn), the Potency result is “inactive”.

As to `Cc1ccc(C(=O)COC(=O)c2cccc(N3C(=O)c4c(C)nc5ccccc5c4C3=O)c2)cc1C`, the Potency result is “inactive”.

`Cc1ccc(C(=O)NCCN2CCOCC2)cc1C`: the Potency entry was “inactive”.

In the case of `Cc1cc(C)nc(SCc2ccccc2C#N)n1`, the Potency result is “inactive”.

Turning to `Cc1nc2ccc(S(=O)(=O)N(C)CC(=O)NC(C)c3ccccc3)cc2s1` (stereo not drawn), the Potency entry was “inactive”.

On to `CC1CCCCN1CC(=O)NCc1ccc2c(c1)OCO2` (stereo not drawn), for which the Potency result is “inactive”.

For `Cc1ccccc1NC(=O)Cc1nc(COC(=O)CNC(=O)c2ccc(Cl)cc2Cl)cs1`, the Potency result was “inactive”.

As to `C/C(=C\C(=O)c1cccnc1)Nc1ccc(C)c(C)c1`, the Potency entry is “inactive”.

For `Cc1ccc(OCC(=O)NCCCNC(=O)c2ccco2)cc1C`, the Potency result was “inactive”.

For the molecule `CSc1ccc(CN(C)CC(=O)NCc2ccc(F)cc2)cc1`, the Potency result is “inactive”.

In the case of `Cc1nnc(C)c2c(C)n(N)c(C)c12`, the Potency result is “inactive”.

Turning to `Cc1nc2cc(S(=O)(=O)C(F)(F)F)ccc2s1`, the Potency result is “inactive”.

Turning to `COc1cc(C2C(C#N)=C(C)NC3=C2C(=O)CC(C)(C)C3)ccc1O` (stereo not drawn), the Potency result is “inactive”.

As to `O=C(O)c1cccnc1Sc1ncnc2sc3c(c12)CCC3`, the Potency entry was “inactive”.

Consider `Cc1[nH]c2ccc(S(N)(=O)=O)cc2c1C`, for which the Potency result is “inactive”.

As for `COc1ccc(-c2nnc(NC(=O)CS(=O)(=O)c3ccc(Cl)cc3)o2)c(OC)c1`, the Potency result was “inactive”.

As to `Nc1nc(SCC(=O)NNc2c(Cl)cc(Cl)cc2Cl)n[nH]1`, the Potency result is “inactive”.

Regarding `CCCc1c(C(=O)Nc2ccc(F)cc2)cnn1-c1ccccc1`, the Potency is 14.6 µM (active).

Take `Cc1ccc(S(=O)(=O)N2CCCCC2)cc1C(=O)N1CCN(CCO)CC1`: the Potency entry was “inactive”.

Consider `COc1cc(C(=O)NCCS(=O)(=O)N2CCN(c3ccccc3)CC2)cc(OC)c1OC`, for which the Potency is 20.6 µM (active).

Turning to `COc1ccc(CCc2nc(-c3cccs3)no2)cc1`, the Potency result is “inactive”.

With `O=C(c1ccc2c(c1)N(Cc1ccccc1)C(=O)c1ccccc1S2(=O)=O)N1CCCC1`, the Potency is 23.1 µM (active).

As to `CCCCNC(=O)C[C@@H]1C[C@@]2(C(=O)OCC)CCC=C2N(Cc2cccc3ccccc23)C1=O`, the Potency was 16.4 µM (active).

Regarding `C=CCc1cccc2cc(C(=O)NC3CCCC3)c(=O)oc12`, the Potency result is “inactive”.

`CCOCCCN(C)C1CCN(C(=O)c2oc3ccccc3c2NC(=O)Cc2cccc([N+](=O)[O-])c2)CC1`: the Potency entry is “inactive”.

Take `O=C1CC(C(=O)O)NC(=S)N1` (stereo not drawn): the Potency result is “inactive”.

On to `Cc1cnc(NC(=O)Cn2cnc3c2c(=O)n(C)c(=O)n3C)s1`, for which the Potency entry is “inactive”.

Consider `CCOc1ccc(S(=O)(=O)NCCC(=O)NCC2CCCO2)cc1` (stereo not drawn), for which the Potency result is “inactive”.

Consider `CC(C)Oc1ccc(Oc2ccc(C(F)(F)F)cn2)cc1`, for which the Potency entry was “inactive”.

Turning to `COc1ccccc1C(=O)COC(=O)CNS(=O)(=O)c1ccc(NC(C)=O)cc1`, the Potency result is “inactive”.

Turning to `O=S(=O)(/N=C(/Nc1ccccn1)c1ccccc1)c1ccc(Cl)cc1`, the Potency entry was “inactive”.

Take `COc1ccc(-c2ccc3c(c2)[C@@H]2C[C@H](N(C)S(=O)(=O)c4ccccc4)[C@H]([C@H](C)O)C(=O)N2CC3)cc1`: the Potency was 16.4 µM (active).

`O=C(c1cccc(-n2cccc2)c1)N1CCN(S(=O)(=O)c2ccc(F)cc2)CC1`: the Potency entry was “inactive”.

As for `COCCC(=O)Nc1ccc2c(c1)CN(C(=O)CCOC)CC2`, the Potency result was “inactive”.

In the case of `O=S(=O)(c1ccccc1)N1CCC2(CC1)CN(Cc1nccs1)C2`, the Potency result was “inactive”.

Take `O=C(CSc1nc(=O)[nH]c2c1CCCC2)Nc1cc(C(F)(F)F)ccc1Cl`: the Potency was 16.4 µM (active).

Turning to `O=C(NNC(=O)C1CCC1)c1ccccc1`, the Potency entry was “inactive”.

`CC(=O)N[C@@H](C)C(=O)N1CCC(n2nccc2NC(=O)CCCc2ccccc2)CC1`: the Potency entry is “inactive”.

In the case of `COc1cc(CNc2ncn[nH]2)ccc1OCc1ccccc1C`, the Potency result is “inactive”.

Regarding `CC1=C(c2ccc(C)cc2)S(=O)(=O)NC1=NCCCN1CCN(c2cc(C)ccc2C)CC1`, the Potency was 3.66 µM (active).

Turning to `CCOc1ccc(C)cc1S(=O)(=O)NC1CCCCCC1`, the Potency entry was “inactive”.

Consider `COc1ccccc1CNc1ncnc2ccc(-c3c(C)noc3C)cc12`, for which the Potency is 11.6 µM (active).

On to `CCCN(CCC)CCNC(=O)Cn1cnc2sc(C)c(S(=O)(=O)N3CCC(C)CC3)c2c1=O`, for which the Potency entry is “inactive”.

`CCn1c(SCC(=O)Nc2ccc3c(c2)OCCO3)nnc1-c1ccncc1`: the Potency entry was “inactive”.

On to `COc1ccc2oc(=N)c(C(=O)Nc3ccc(Br)cc3)cc2c1`, for which the Potency result is “inactive”.

For `CC(C)COc1ccc(C(=O)NNC(=O)CCC(=O)c2cccs2)cc1`, the Potency entry was “inactive”.

Regarding `CC(OC(=O)CCc1nc(=O)c2ccccc2n1C)C(=O)NCc1ccc2c(c1)OCO2` (stereo not drawn), the Potency result is “inactive”.

As to `CC(=O)Nc1ccc(S(=O)(=O)N(C)c2nc3ccccc3nc2Cl)cc1`, the Potency is 23.1 µM (active).

Take `CN(Cc1ccccc1F)C(=O)C(Cc1ccccc1)NC(=O)c1ccccc1` (stereo not drawn): the Potency was 16.4 µM (active).

Values taken from PubChem BioAssay AID686978 (National Center for Advancing Translational Sciences (NCATS), 2013).
